From PubChem BioAssay come the findings set out here.

Several values for one entry are separate records, joined by “and”; a condition that tells them apart may be missing. Equal entries are not always repeated. Inconclusive results are not listed. Activity calls are given as the source filed them.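 The calls were made as follows, unless noted: active = compounds whose cell count with miR-34 switched on is under 0.7 times the count with it off; inactive = the rest.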

Test [1] can be described thus: Wnt pathway potentiators raising nuclear beta-catenin – imaging, WNT3A-conditioned medium, mouse C2C12, NPC library, primary screen (AID 1117326; in the data active = nuclear beta-catenin stimulation mostly above about 4.2%, no sharp cut-off; inactive = mostly below about 10%). Conditions: stronger effect = higher value.
Test [2] can be described thus: stimulators of insulin release from INS-1E, primary screen, cell-based, 5 mM glucose, NPC library (AID 1117329;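 active = compound raises insulin release from rat beta cells at 5 mM glucose, no numeric limit stated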). Conditions: rat INS-1E insulin secretion, at 10 µM, stronger effect = higher value.
The nature of test [3]: growth inhibition of GSK3B-pretreated HCT116 cells – cell-based, CellTiter-Glo, 0.2 to 20 µM (AID 1117336;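 active = compounds lowering colon cancer cell viability after pretreatment blocking the GSK3B kinase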). Conditions: HCT116 viability after GSK3B inhibitor, at 20 µM, stronger effect = higher value. Background: ATP-based viability assays read luminescence as a measure of living cells.
Test [4] in a line: inhibition of endothelial tube formation, primary screen, imaging, VEGF stimulated, CD31 staining, tube area, NPC library (AID 1117340;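 active = compound that reduces growth-factor-driven endothelial tube area in a mixed cell culture, no cutoff stated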). Conditions: VEGF-stimulated ADSC/ECFC co-culture, at 10 µM, stronger effect = higher value.
The nature of test [5]: GLP1 release stimulators, primary, NCI-H716, NPC library (AID 1117341;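 active = compound raises GLP1 secretion from the human gut endocrine cells, with no numeric limit stated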). Conditions: NCI-H716 cells, at 10 µM, stronger effect = higher value.
Test [6] can be described thus: HCT116 colon cancer cell growth inhibition, primary screen, CellTiter-Glo luminescence, NPC library (AID 1117342;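 active = compounds that lower survival of HCT116 colon cancer cells in the luminescence readout, no numeric limit stated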). Conditions: at 20 µM (top of the series).
The nature of test [7]: reduced SW480 viability measured with CellTiter-Glo, NPC library, primary (AID 1117343;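 active = compounds that lower viability of the colon cancer cells in the luminescence readout, with no numeric limit stated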). Conditions: CellTiter-Glo luminescence; at 20 µM (top of the series) unless noted.
Test [8] is described as follows: NPC library primary testing for decreased DLD-1 cell viability via CellTiter-Glo (AID 1117346;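 active = compounds that lower survival of DLD-1 colon cancer cells in the luminescence readout, no cutoff given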). Conditions: DLD-1 viability, CellTiter-Glo luminescence; at 20 µM (top of the series).
The test system of test [9] is Aerobactin synthetase IucA (Klebsiella pneumoniae). The experiment in a line: inhibition of K. pneumoniae IucA enzyme – biochemical, Tocris library, absorbance (AID 1345561; call rule not given here;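 also: 100% = enzyme without compound and 0% = no enzyme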). Conditions: purified IucA enzyme assay, absorbance (OD) read-out; stronger effect = lower value;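 tested at 8 µM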.
The nature of test [10]: viability loss with induced miR-34 in A549 – imaging, A549 dox-inducible miR-34, nuclei and caspase counts, primary screen (AID 1347080). Conditions: A549 miR-34 inducible, Hoechst nuclei count, 48 h.
Test [11] is described as follows: galactose survival enhancers in mitochondrial complex I cybrids – cell-based, galactose medium, ATP luminescence, primary screen (AID 1645843;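 active = z-score of at least 1.8 in each of two replicates, scored against plate mean and spread of sample wells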;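 also: positive z means more ATP and so rescue of galactose-driven cybrid death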). Conditions: complex I mutant cybrid cells, 72 h, stronger effect = higher value.
Test [12] is described as follows: P. berghei load reduction in hepatocytes – cell-based, HepG2, luciferase luminescence, HepG2 viability, primary screen (AID 624349; in the data active = parasite load remaining mostly below about 12%, no sharp cut-off; inactive = mostly above about 10%;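 also: 100% = mean of DMSO negative control wells on the same plate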). Conditions: P. berghei liver stage in HepG2, luciferase luminescence, concentration not given here; parasite load remaining: stronger effect = lower value; viability: measured here: HepG2 viability without parasites.
The nature of test [13]: viability loss in pontine glioma line – cell-based, SU-DIPG-XVII, MIPE5.0, CellTiter-Glo, qHTS, dose response (AID 1347060; cut-off not given, nearly all actives have AC50 up to about 26 µM;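 as to AC50: cells exposed to compound for 48 hours before viability readout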). Conditions: CellTiter-Glo ATP luminescence.
Test [14] in a line: growth inhibition of DIPG cells – cell-based, MIPE5.0 library, qHTS (AID 1347068; cut-off not given, nearly all actives have IC50 up to about 30 µM;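 as to IC50: cells exposed to compound for 48 hours before viability readout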). Conditions: SU-DIPG-XXV viability.
A short description of test [15]: MELAS cybrid and Rieske KO viability enhancers – cell-based, MELAS cybrids, Rieske KO mouse fibroblasts, CellTiter-Glo, primary screen (AID 1508586;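 active = mean z-score across replicates of 1.96 or higher in either the MELAS or the Rieske mutant cell line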;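 also: z relative to plate mean and SD of compound and empty wells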). Conditions: low glucose.
The target of test [16] is NAD(+) hydrolase SARM1 (Homo sapiens) (UniProt Q6SZW1). Description: blocking NAD cleavage by SARM1 SAM-TIR – cell lysate, NAD-Glo luminescence (AID 1508614;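 active = compound whose remaining NAD level is above about 45 nM, limit read from the data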;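 also: higher remaining NAD means stronger inhibition of SARM1 NADase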). Conditions: SAM-TIR HEK293T lysate NADase, at 1 µM, stronger effect = higher value.
Test [17] in a line: viability loss in pontine glioma line – cell-based, SU-DIPG-XIII, MIPE4.0, CellTiter-Glo, qHTS, dose response (AID 1347061; cut-off not given, nearly all actives have AC50 up to about 37 µM;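 also: cells exposed to compound for 48 hours before readout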). Conditions: CellTiter-Glo ATP luminescence.
Where [18] appears, read: stronger effect = lower value, cell number ratio, induced over uninduced.
Setting [19] is: measured here: relative caspase fold change +Dox/-Dox.
The mark [20] stands for this setting: measured here: total cells with miR-34 induction, stronger effect = lower value.
The mark [21] stands for this setting: measured here: total cells without miR-34 induction.
[22] abbreviates: MELAS cybrid survival, CellTiter-Glo 48 h, stronger effect = higher value.
[23] abbreviates: Rieske KO mouse fibroblast survival, CellTiter-Glo 72 h.

Sequence of NAD(+) hydrolase SARM1 (Homo sapiens) (Q6SZW1 whole entry, looked up): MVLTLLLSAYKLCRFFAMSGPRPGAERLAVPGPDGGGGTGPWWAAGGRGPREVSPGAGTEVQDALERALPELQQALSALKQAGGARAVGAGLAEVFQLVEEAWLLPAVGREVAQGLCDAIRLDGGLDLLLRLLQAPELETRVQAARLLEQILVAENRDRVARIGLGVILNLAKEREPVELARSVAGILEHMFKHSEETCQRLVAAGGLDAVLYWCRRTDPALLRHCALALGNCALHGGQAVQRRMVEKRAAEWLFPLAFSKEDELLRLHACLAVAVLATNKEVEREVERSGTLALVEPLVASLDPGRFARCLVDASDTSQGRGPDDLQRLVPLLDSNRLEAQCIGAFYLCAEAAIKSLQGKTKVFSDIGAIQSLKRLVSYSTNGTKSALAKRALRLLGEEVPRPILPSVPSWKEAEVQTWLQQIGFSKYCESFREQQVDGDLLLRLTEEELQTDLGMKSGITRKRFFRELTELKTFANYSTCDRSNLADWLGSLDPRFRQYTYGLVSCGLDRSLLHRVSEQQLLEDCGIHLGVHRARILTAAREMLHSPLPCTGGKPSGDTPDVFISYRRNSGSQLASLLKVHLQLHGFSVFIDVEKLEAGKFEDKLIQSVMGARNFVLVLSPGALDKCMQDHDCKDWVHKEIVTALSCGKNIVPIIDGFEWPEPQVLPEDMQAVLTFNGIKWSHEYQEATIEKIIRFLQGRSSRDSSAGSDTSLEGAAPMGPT

In general, remaining activity refers to the signal under treatment as a percentage of the control signal. On to `C[N+](C)(C)CC[N+]1(C)Cc2c(Cl)c(Cl)c(Cl)c(Cl)c2C1`, for which the nuclear beta-catenin stimulation is 4.4% (inactive) in test [1] (at 10 µM) and 2.6% in test [1] (stimulation, at 2 µM). Moreover, in [2], the insulin secretion stimulation is -0.5% (inactive). Besides, the viability decrease in test [3] was -1% (inactive). Also, the tube area decrease in test [4] was 7.3% (inactive). Besides, the GLP1 secretion stimulation in test [5] was 2.6% (inactive). In addition, in test [6], the inhibition of viability is -4.53% (inactive). In addition, the viability decrease (inhibition) in test [7] was 2.9% (inactive); in [8] it was -10.2% (inactive). Further, the remaining activity in test [9] is 115% (inactive). The fold change was 0.88 (inactive) in test [10] (setting [18]) and 1.79 in [10] (setting [19]). Moreover, the cell count in test [10] (setting [20]) worked out at 9090; in [10] (setting [21]) it was 10300. The z-score in test [11] was 0.045 (inactive).

For the compound `Cl/C(=C\n1cncn1)c1ccc(Cl)cc1Cl`, the nuclear beta-catenin stimulation is 3.9% (inactive) in test [1] (at 10 µM) and 4% in test [1] (stimulation, at 2 µM). For the same compound, the insulin secretion stimulation in test [2] was 2.4% (inactive). Also, the viability decrease in test [3] is 3% (inactive). In addition, in test [4], the tube area decrease was -2.8% (inactive). Further, in test [5], the GLP1 secretion stimulation is -1.4% (inactive). Further, the inhibition of viability in [6] is 30.3% (inactive). Also, the figures for the viability decrease (inhibition) in test [7] and in test [8] were 13.4% (inactive) and 24.2% (inactive), respectively. Besides, the remaining activity in test [9] was 121% (inactive). For the same compound, the values for the fold change in test [10] (setting [18]) and in test [10] (setting [19]) were 0.89 (inactive) and 0.653, respectively. Moreover, the cell count in test [10] (setting [20]) is 8590; in [10] (setting [21]) it was 9640. In addition, the z-score in test [11] is -0.15 (inactive).

Usually viability stands for a read-out of living cells in per cent, often relative to untreated cells. One may read the AC50 as the concentration giving half of the maximal activity seen. As usually defined, the IC50 is the concentration that gives 50% inhibition. Regarding `CC[C@]1(O)C[C@H]2CN(CCc3c([nH]c4ccccc34)[C@@](C(=O)OC)(c3cc4c(cc3OC)N(C=O)[C@H]3[C@@](O)(C(=O)OC)[C@H](OC(C)=O)[C@]5(CC)C=CCN6CC[C@]43[C@@H]65)C2)C1`, in [12], the parasite load remaining was 14.9% (inactive). In addition, the viability in test [12] came to 84%. Moreover, the nuclear beta-catenin stimulation in [1] (at 10 µM) is 44% (active); in test [1] (stimulation, at 2 µM), 76%. Further, the insulin secretion stimulation in test [2] was -1.1% (inactive). Further, the viability decrease in [3] is 98.6% (active). Besides, in test [4], the tube area decrease was 109% (active). Besides, the GLP1 secretion stimulation in [5] is 4.5% (inactive). Moreover, in test [6], the inhibition of viability is 67% (active). Also, the viability decrease (inhibition) in [7] is 56% (active); in test [8], 59.1% (active). In test [9], the remaining activity was 121% (inactive). In addition, the AC50 in test [13] was 29.5 nM (active). Also, in test [14], the half-inhibitory concentration (IC50) is 235 nM (active). Moreover, the fold change in [10] (setting [18]) is 0.912 (inactive) and 1.12 (inactive); in [10] (setting [19]) it was 1.85 and 0.866. Besides, the cell count in test [10] (setting [20]) is 1380 and 1910; in test [10] (setting [21]), 1510 and 1710. For the same compound, the z-score in test [15] (setting [22]) is -2.16 (inactive); in test [15] (setting [23]), 1.73; in [11], -0.515 (inactive) and -1.81 (inactive). Also, the remaining NAD in test [16] was 10 nM (inactive).

With `C1COC(NC(C2CC2)C2CC2)=N1`, the parasite load remaining in [12] is 46.7% (inactive). In addition, in test [12], the viability amounted to 103%. For the same compound, the nuclear beta-catenin stimulation in test [1] (at 10 µM) was 0.2% (inactive); in test [1] (stimulation, at 2 µM), -0.7%. Further, the insulin secretion stimulation in test [2] is 1.6% (inactive). Also, the viability decrease in test [3] was -1.8% (inactive). Further, the tube area decrease in [4] is -7.6% (inactive). For the same compound, in test [5], the GLP1 secretion stimulation is 1.5% (inactive). For the same compound, the inhibition of viability in test [6] was 5.7% (inactive). For the same compound, the viability decrease (inhibition) in test [7] was -4% (inactive); in [8] it was 7.9% (inactive). The remaining activity in test [9] was 98.2% (inactive). The compound was called inactive in test [13], in [17] and in [14]. In addition, the fold change in [10] (setting [18]) was 0.947 (inactive) and 0.935 (inactive) and 0.925 (inactive); in test [10] (setting [19]), 1.18 and 0.627 and 1.06. The cell count in test [10] (setting [20]) is 9720 and 9420 and 10200; in test [10] (setting [21]) it was 10300 and 10100 and 11000. The z-score in test [15] (setting [22]) was 0.462 (inactive); in test [15] (setting [23]), 0.9; in test [11], 0.365 (inactive) and -0.285 (inactive) and 0.8 (inactive).

With `FC(F)(F)c1ccccc1-n1ccnc1`, the nuclear beta-catenin stimulation in test [1] (at 10 µM) was 1.3% (inactive); in test [1] (stimulation, at 2 µM), -0.4%. In addition, the insulin secretion stimulation in test [2] is 1.7% (inactive). For the same compound, the viability decrease in [3] was 2% (inactive). The tube area decrease in test [4] was -7.9% (inactive). Besides, the GLP1 secretion stimulation in [5] is -1.9% (inactive). The inhibition of viability in test [6] is 2.03% (inactive). Further, the values for the viability decrease (inhibition) in [7] and in test [8] were -83.5% (inactive) and 4.5% (inactive), respectively. For the same compound, in [9], the remaining activity is 102% (inactive). For the same compound, the fold change in test [10] (setting [18]) is 0.976 (inactive) and 0.948 (inactive) and 0.969 (inactive); in test [10] (setting [19]), 1.92 and 1.05 and 0.962. The cell count in test [10] (setting [20]) is 9410 and 5980 and 9120; in test [10] (setting [21]) it was 9640 and 6310 and 9410. For the same compound, in [11], the z-score was 0.425 (inactive) and 1.96 (inactive).
